Test results from PubChem BioAssay.
The source made the active and inactive calls.

Assays:
[1] = compound effects on lung adenocarcinoma cell viability – A549, calcein-AM fluorescence, 48 h, basal, profiling panel (AID 1162); conditions: higher = more signal
[2] = compound effects on differentiated 3T3-L1 adipocyte viability – cell-based, 3T3-L1 adipocytes, calcein-AM fluorescence, 48 h, basal, profiling panel (AID 1163); conditions: 3T3-L1 adipocytes viability, higher = more signal
[3] = compound effects on hepatocellular carcinoma cell viability – HepG2, calcein-AM fluorescence, 48 h, basal, profiling panel (AID 1164); conditions: higher = more signal
[4] = compound effects on multiple myeloma cell viability – MM1S, calcein-AM fluorescence, 48 h, basal, profiling panel (AID 1165); conditions: higher = more signal
[5] = calcein-AM signal in unstimulated myeloma cells – cell-based, calcein-AM fluorescence, 48 h, PK04 Diversity Set, profiling panel (AID 1166); conditions: RPMI8226 myeloma viability, higher = more signal;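 further: cells grown under basal conditions without added stimulus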
[6] = JC-1 mitochondrial signal, unstimulated HepG2 cells – cell-based, JC-1 fluorescence, 24 h, 100 nL compound, profiling panel (AID 1167); conditions: HepG2 mitochondrial potential, higher = more signal
[7] = JC-1 mitochondrial signal, unstimulated adipocytes – cell-based, JC-1 fluorescence, 3T3-L1 adipocytes, 24 h, 100 nL compound, profiling panel (AID 1168); conditions: JC-1 mitochondrial fluorescence, higher = more signal, called active from +8 up or from −8 down
[8] = JC-1 mitochondrial signal, unstimulated myeloma cells – cell-based, JC-1 fluorescence, RPMI8226, 24 h, 100 nL compound, profiling panel (AID 1169); conditions: JC-1 mitochondrial potential fluorescence, higher = more signal
[9] = JC-1 mitochondrial signal, unstimulated MM1S myeloma – cell-based, JC-1 fluorescence, 24 h, 100 nL compound, profiling panel (AID 1170); conditions: MM1S mitochondrial potential, higher = more signal
[10] = resazurin metabolic signal in A549 cells – cell-based, resazurin fluorescence, 24 h, PK04 Diversity Set, profiling panel (AID 1171); conditions: A549 viability, higher = more signal, called active from +8 up or from −8 down
Further: test concentration not given here.

| SMILES | z-score [1] | z-score [2] | z-score [3] | z-score [4] | z-score [5] | z-score [6] | z-score [7] | z-score [8] | z-score [9] | z-score [10] |
| --- | --- | --- | --- | --- | --- | --- | --- | --- | --- | --- |
| COc1cccc(C)c1NC(=O)O[C@H]1[C@H](OC(=O)Nc2ccccc2)[C@H](OC(=O)Nc2ccccc2)[C@@H](OC)O[C@@H]1CO | -1.09 | 0.93 | -1.1 | -2.53 | -2.81 | 0.321 | 0.306 (inactive) | -1.1 | 0.268 | -2.57 (inactive) |
| CCCC=C(CCC)[C@@H](NC(=O)Cc1ccccc1)c1ccc(C(=O)OC)cc1 | -0.988 | -0.735 | -0.512 | -2.42 | -0.513 | -1.59 | -1.7 (inactive) | -0.566 | -2.09 | -0.712 (inactive) |
| C=C(COC)C(=O)CC[C@H](OC(=O)c1ccccc1-c1ccccc1C(=O)O)c1ccc(CO)o1 | -0.643 | -0.398 | -0.985 | 0.232 | -0.0416 | -1.01 | -0.345 (inactive) | 0.12 | 0.433 | -0.256 (inactive) |
| O=C1N(Cc2ccccc2)c2ccccc2[C@H]2OC(c3ccc(OCCCO)cc3)=N[C@@]12CCS(=O)(=O)c1ccccc1 | -0.737 | 0.899 | -0.117 | -0.641 | -1.43 | 0.291 | 0.605 (inactive) | -0.497 | -0.0454 | -0.725 (inactive) |
| NC(=O)NCC#Cc1ccc2c(c1)[C@]1(C(=O)N2)[C@H](c2ccc(OCCO)cc2)N2[C@H](c3ccccc3)[C@H](c3ccccc3)OC(=O)[C@H]2[C@@H]1C(=O)N1CCCCCCC1 | -0.702 | -0.467 | -0.455 | 0.135 | -1.31 | -1.76 | -1.87 (inactive) | -0.638 | -1.02 | 0.252 (inactive) |
| COC(=O)[C@]1(Cc2ccccc2CN=[N+]=[N-])N=C(c2ccc(OCCCO)cc2)O[C@@H]1c1ccccc1CN=[N+]=[N-] | -3.46 | 0.766 | -4.79 | -3.67 | -4.08 | 0.344 | 0.24 (inactive) | -1.07 | -2.47 | -3.05 (inactive) |
| COC(=O)[C@@]1(Cc2ccccc2)[C@H]2c3cc(C(=O)N4CCCC4)n(CCO)c3C[C@H]2CN1C(=O)c1ccccc1 | -0.258 | 0.577 | 0.345 | -0.867 | 0.688 | 0.844 | 0.671 (inactive) | 0.0245 | -0.77 | -0.103 (inactive) |
| CN1C(=O)C2C=CC(C(O)C3CCCCC3)N(N(c3ccccc3)c3ccccc3)C2C1=O (stereo not given) | -0.42 | -0.88 | 0.149 | 0.241 | -0.758 | -0.954 | -1.2 (inactive) | -0.361 | -0.365 | -0.361 (inactive) |
| COC(=O)C(CC#Cc1ccc2c(c1)[C@]1(C(=O)N2)[C@H](c2ccccc2OCCO)N2[C@H](c3ccccc3)[C@H](c3ccccc3)OC(=O)[C@H]2[C@@H]1C(=O)Nc1nc2ccccc2s1)C(=O)OC | 0.689 | 1.15 | 0.755 | -3.33 | -1.74 | -2.74 | -0.00705 (inactive) | -0.905 | -0.548 | -0.203 (inactive) |
| O=C(O)[C@@]1(Cc2ccccc2)COC(c2ccc(OCCCO)cc2)=N1 | -0.297 | 0.139 | 0.0851 | -0.108 | 0.21 | -0.519 | -0.0997 (inactive) | 0.478 | 0.0336 | 0.542 (inactive) |
| C=CC[C@]1(C(=O)NCC(O)CO)N=C(c2ccc(OCCCO)cc2)O[C@H]1c1ccccc1N=[N+]=[N-] (stereo not given in full) | -0.402 | 0.864 | -0.735 | -1.16 | 0.736 | -0.285 | 0.13 (inactive) | -0.49 | 0.857 | 0.702 (inactive) |
| CN(C)C(=O)[C@]1(Cc2ccccc2N=[N+]=[N-])N=C(c2ccc(OCCCO)cc2)O[C@@H]1c1ccccc1CN=[N+]=[N-] | -0.409 | 1.01 | -0.386 | -2.39 | -3.03 | 0.38 | -0.286 (inactive) | -0.992 | -1.09 | 1.59 (inactive) |
| N#Cc1ccc(NN2C(C(O)c3ccccc3)C=CC3C(=O)N(c4ccccc4)C(=O)C32)cc1 (stereo not given) | -1.14 | -0.173 | 0.216 | -0.861 | -0.32 | -0.782 | -0.182 (inactive) | 0.0989 | 0.976 | -0.331 (inactive) |
| CCCNC(=O)[C@@H]1c2ccccc2C(=O)N(CC23CC4CC(CC(C4)C2)C3)[C@H]1c1ccc(CO)cc1 | -0.242 | 0.487 | 0.275 | -0.671 | -2.49 | 1.81 | -0.0153 (inactive) | -0.236 | 0.141 | 0.704 (inactive) |
| COc1ccc([Si](C)(C)[C@@H]2[C@@H](CCO)O[C@]3(C(=O)N(Cc4ccccc4)c4ccc(N5CCCCC5=O)cc43)[C@H]2C)cc1 | -0.887 | 2.07 | -1.02 | -1.58 | -4.08 | 0.311 | -0.258 (inactive) | -0.776 | -0.786 | -1.88 (inactive) |
| CCCCC(O)C1C=CC2C(=O)N(Cc3ccccc3)C(=O)C2N1n1cnnc1 (stereo not given) | -1.15 | 0.845 | -0.189 | 0.179 | -0.458 | 0.135 | -0.942 (inactive) | -0.874 | -1.26 | 0.164 (inactive) |

| SMILES | z-score [1] | z-score [2] | z-score [3] | z-score [4] | z-score [5] | z-score [6] | z-score [7] | z-score [8] | z-score [9] | z-score [10] |
| --- | --- | --- | --- | --- | --- | --- | --- | --- | --- | --- |
| CCCc1cc2c(n1Cc1ccc(OC)cc1)C(C)C1CN(C(=O)c3ccccc3)C(C)(C(=O)OC)C21 (stereo not given) | -0.923 | 0.431 | -0.815 | -2.74 | -4.66 | 2.08 | -1.82 (inactive) | -0.157 | -1.61 | -0.535 (inactive) |
| C[C@H]1ON(c2ccccc2)[C@@H](c2ccccc2)[C@@H]1C(=O)N1C(=O)OC[C@@H]1c1ccccc1 | -0.279 | 0.261 | -0.941 | 0.608 | -0.144 | -1.24 | 0.46 (inactive) | 0.488 | -0.127 | 0.535 (inactive) |
| CO[C@H]1O[C@H](CO)[C@@H](OC(=O)c2ccc(Br)cc2)[C@@H]2OC(=O)[C@H](Cc3cccc(Br)c3)C/C=C/C[C@@H](Cc3cccc(Br)c3)C(=O)O[C@@H]12 | -0.0692 | 1.09 | -0.542 | -1.82 | -3.5 | -3.52 | -0.442 (inactive) | 0.229 | -0.698 | -0.932 (inactive) |
| CC(C)[Si](C#C[Si](C(C)C)(C(C)C)C(C)C)(O[C@H](C)c1cn(Cc2cccc(Cl)c2)nn1)C(C)C | 1.85 | -0.667 | 1.12 | 0.673 | 0.133 | 1.37 | 0.159 (inactive) | -0.0288 | 0.238 | 1.15 (inactive) |
| COC(=O)[C@@]1(Cc2ccc(F)cc2)[C@H]2c3cc(C(=O)N4CCCC4)n(Cc4ccccc4)c3C[C@H]2CN1C(=O)c1ccccc1 | -0.858 | -0.273 | -0.579 | -2.1 | -4.11 | 0.49 | -0.76 (inactive) | -0.104 | -0.759 | 0.0314 (inactive) |
| CC(C)CCC[C@@H](C)[C@H]1CC[C@@]2(C)C3=C(CC[C@]12C)[C@@]1(C)CC[C@H](OC(=O)c2ccc(N)cc2)C(C)(C)C1CC3 (stereo not given in full) | 1.22 | 0.187 | 1.06 | -0.169 | 0.814 | 0.703 | 0.335 (inactive) | -0.064 | -0.0494 | -0.16 (inactive) |
| COCCOC(=O)N1C(=O)[C@@]2(c3cc(C#CCNC(N)=O)ccc31)[C@H](C(=O)N1CCCCCCC1)[C@H]1C(=O)O[C@H](c3ccccc3)[C@H](c3ccccc3)N1[C@@H]2c1ccc(OCCO)cc1 | 0.626 | 0.636 | 1.46 | 0.246 | 1.01 | -1.47 | -2.15 (inactive) | -0.764 | -1.75 | -0.619 (inactive) |
| [N-]=[N+]=NCc1ccccc1[C@H]1OC(c2ccc(OCCCO)cc2)=N[C@@]1(Cc1ccccc1)C(N)=O | 0.267 | 0.514 | 1.63 | -0.0987 | 0.317 | 1.19 | 0.593 (inactive) | -0.418 | -1.01 | 1.16 (inactive) |
| C=CCC(OC(C)=O)[C@@H]1[C@@H](N(Cc2cccc3ccccc23)C(=O)Cc2ccc(F)cc2)c2cc(OCCCO)ccc2N1C(=O)Cc1ccc(OC)cc1 (stereo not given in full) | 1.34 | 1.88 | 0.99 | 0.827 | 0.762 | 2.26 | 0.527 (inactive) | 0.183 | -0.0319 | 0.641 (inactive) |
| C=C(/C(=C/C[C@@H](OC(C)=O)c1ccccc1OCCO)c1cnc2ccccc2c1)C(C)C | -0.0635 | 2.39 | -0.795 | -2.36 | -1.45 | 0.517 | -1.27 (inactive) | -0.0844 | 1.74 | -0.945 (inactive) |
| CC[C@@H]1[C@@H]2C3C(=O)N(CC)C(=O)C3CC(=O)[C@@H]2[C@H](c2ccc(C)cc2)N1S(=O)(=O)c1ccc(C)cc1 (stereo not given in full) | 0.63 | 0.552 | 0.769 | -0.639 | -1.6 | 0.601 | 0.0417 (inactive) | -0.227 | -1.59 | -0.195 (inactive) |
| C[N+](C)(C)CCCCCCNC(=O)[C@@H]1C[C@@H]2C(=O)NCC(=O)N2[C@@H]1c1ccc(O)cc1 | -0.261 | -0.166 | 0.517 | -0.0232 | 0.0324 | -1.58 | 0.251 (inactive) | -0.0725 | -0.534 | 0.28 (inactive) |
| COC(=O)[C@@]1(Cc2ccc(OC)cc2)[C@H]2c3cc(C(=O)N(C)C)n(Cc4cc(C)n(C)n4)c3C[C@H]2CN1C(=O)c1ccccc1 | -0.892 | 0.336 | -0.384 | -0.407 | -1.77 | 1.57 | -0.938 (inactive) | 0.534 | -0.228 | -1.9 (inactive) |
| CCC[C@@H]1C[C@@]1(CCC)[C@@H](NC(=O)c1cccs1)c1ccc(Cl)cc1 | -0.162 | -0.608 | -0.892 | -2.77 | -4.78 | -0.52 | 0.028 (inactive) | -0.000314 | -0.386 | 4.94 (inactive) |
| NC(=O)[C@@H]1[C@H]2C(=O)O[C@H](c3ccccc3)[C@H](c3ccccc3)N2[C@H](c2ccccc2OCCO)[C@@]12C(=O)Nc1ccc(C#CCCO)cc12 | 0.888 | 1.27 | 0.133 | 0.448 | -3.68 | -0.945 | 0.783 (inactive) | -1.11 | 0.068 | 0.461 (inactive) |
